Results taken from PubChem BioAssay AID652126 (The Scripps Research Institute Molecular Screening Center, 2013).
The whole screen tested about 370,000 compounds, of which about 3,700 (1%) were called active. This excerpt belongs to a sample that is enriched for actives. Values without a mark were called inactive.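 How the source made its calls: active means activation above the mean over all tested compounds plus 3 SD (cut at about 0.9% in these data); inactive means the rest.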

Test system: Nuclear hormone receptor DAF-12 (Strongyloides stercoralis)
Test: ssDAF-12 driven luciferase reporter activation – cell-based, luminescence, HEK293, GRIP1 co-expression, lit1-tk-luc, primary screen (AID 652126);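 further: 0% = DMSO-only wells and 100% = 3 µM delta7-dafachronic acid wells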
Details: HEK293 ssDAF-12/GRIP1 lit1-tk-luc reporter, at 6.8 µM, active compounds read high, % of 3 µM dafachronic acid response

SMILES	activation
Cc1nn(-c2ccc([N+](=O)[O-])cc2)c(N)c1-c1ccccc1	0.95% (active)
COc1ccc(C(=O)CSc2nnc(-c3cnccn3)n2-c2ccc(C)cc2)cc1	-1.18%
CCc1ccc(-c2nnn(Cc3nc4ccccc4s3)n2)cc1	-0.71%
COc1ccc(-n2c(SCC(=O)Nc3ccccc3-c3ccccc3)nnc2-c2cccnc2)cc1	-1.34%
COc1ccc(Nc2ccc3ccccc3c2)cc1	2.46% (active)
NC(=O)c1c(NC(=O)c2ccccc2)sc2c1CCCC2	2.15% (active)
CCOC(=O)c1c(NC(=S)Nc2ccccc2)sc2c1CCN(C)C2	-1.34%
Cc1c(C(C)c2ccccc2O)[nH]c2ccccc12 (stereo not given)	-0.11%
Brc1ccc(C2CC(c3ccccc3)=Nc3ccccc3N2)cc1 (stereo not given)	0.69%
CCOC(=O)[C@]12CCCC=C1N(Cc1ccc(OC)cc1)C(=O)[C@@H]2CC(=O)N1CCOCC1	-0.73%
CCOC(=O)C1=C(C)NC2=C(C(=O)CC(C)(C)C2)C1c1ccc2c(c1)OCO2 (stereo not given)	-1.32%
COC(=O)[C@H](C(C)C)N(CCc1cn(Cc2ccccc2)nn1)S(=O)(=O)c1ccc(F)cc1Br	-1.33%
CCOC(=O)[C@]12CCCC3=C1N(CCC3)C(=O)[C@@H](CC(=O)N1CCSCC1)C2	0.21%
CCOc1ccc(Oc2c(Cl)cnn(-c3ccc(C)cc3)c2=O)cc1	-1.17%
O=C(CN1CCc2ccccc2C1)Nc1cccc(S(=O)(=O)N2CCOCC2)c1	-0.91%
CCn1c(SCC(=O)Nc2nccs2)nnc1-c1ccco1	-1.06%
C[C@H](C(=O)N(C)c1ccccc1)[C@@H](O)c1ccc2ccccc2c1	-0.52%
C/C(=N\NC(=S)NC1CCCCC1)c1ccc(C)o1	-2.41%
CN1C(=O)c2cc(NS(C)(=O)=O)ccc2OC[C@@H]2O[C@@H](CC(=O)NCc3ccc(-c4ccccc4)cc3)CC[C@H]21	-1.43%
Cc1cccc(S(=O)(=O)N2CN(CC3CCCO3)c3nc4ccccc4nc32)c1 (stereo not given)	-0.43%
O=C(NCCCc1ccccc1)[C@H](Cc1ccccc1)NC1(C(=O)NCCc2c[nH]c3ccccc23)CCC1	-0.89%
CCOc1cc(C)c(S(=O)(=O)NCc2ccccn2)cc1C	0.98% (active)
COc1ccc(-c2csc(C(O)c3cccc(Cl)c3)n2)cn1 (stereo not given)	-1.06%
COc1ccccc1-c1nnc(NC(=O)c2ccc3ncsc3c2)o1	0.27%
Cc1ccc(NC(=O)c2cc(C)nn2-c2ccccc2)c(C)c1	-1.78%
COc1ccc(N2CCN(CCNS(=O)(=O)c3ccc([N+](=O)[O-])cc3)CC2)cc1	-1.33%
COc1ccc(NC(=S)N2N=CCC2c2ccccc2)cc1 (stereo not given)	0.28%
COc1ccc(/C=C2\CC3(OC(C)=O)CCCN2C3)cc1 (stereo not given)	-1.25%
O=C1CC[C@@H](COc2ccc3[nH]cc(-c4ccccc4)c3c2-c2ccccc2)N1	-0.33%
COc1ccccc1CNS(=O)(=O)c1cc(C(=O)NCc2ccccn2)c(Cl)cc1Cl	-1.13%
